Compound activity as filed in PubChem.
The list is not random: actives were taken first. Their share in the collection is about 19%.
HT1080 IDH1KD tx – toxicity to HT-1080 IDH1 knockdown cells (counter line); HT-1080 IDH1 knockdown viability, ATP luminescence, 48 h; Potency, µM (series often up to 46.1 µM), without a hit: at the top dose activity, negative = toxicity, most hits filed as cytotoxic; actives 2% (n = 360,000); AID 686971;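 note: potency is the fitted concentration of half-maximal effect; 0% = DMSO wells and -100% = cell-free medium wells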
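In this qHTS, HT-1080 cells depleted of IDH1 are exposed for 48 h at 37 °C to compound titrations. Toxicity is scored from CellTiter-Glo luminescence, with DMSO as full viability and medium alone as none.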
IL-1B inflam inh – blocks inflammasome-driven IL-1 beta release | THP-1 LPS/ATP IL-1B secretion, AlphaLISA, 16 h; hits give low values | activity change, % at 57.5 µM | actives 4.7% (n = 360,000); in the data active = activity change below about -50%; inconclusive = mostly about -30% to -49%
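THP-1 cells pretreated 1 hr with compounds (up to 57.5 uM final), then stimulated with LPS (250 ng/mL final) plus ATP (1.25 mM final); secreted IL-1B measured by AlphaLISA after 16 hr, decreased signal indicating inhibition.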
TDP1 cell noCPT – qHTS for Inhibitors of human tyrosyl-DNA phosphodiesterase 1 (TDP1): qHTS in cells in absence of CPT; DT40 Tdp1-/- hTDP1 cells, no CPT, ATP luminescence, 48 h; actives 15% (n = 420,000); Potency, µM (series often up to 46.2 µM), for the others: top-dose activity change, negative = growth inhibition, actives largely listed as inhibitors; note: potency is the fitted concentration of half-maximal effect; nearly all actives have a fitted effect of over 55% in size
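Growth of hTDP1-complemented DT40 Tdp1-knockout cells is measured by ATP luminescence after at least 48 hr compound exposure at 37 °C, with DMSO substituting for the 20 nM CPT used in the parallel screen.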
HT1080NT lethal – kills 2HG-producing HT-1080-NT fibrosarcoma cells. actives 1.6% (n = 360,000). HT-1080-NT fibrosarcoma viability, CellTiter-Glo ATP luminescence, 48 h. Potency, µM (highest dose often 46.1 µM), inactives show at the highest dose activity, negative = less viability, most hits filed as cytotoxic;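 note: NT is the 2HG producing partner of a matched IDH1 knockdown line; potency is the fitted concentration of half-maximal effect; 0% = DMSO-treated cells and -100% = media-only wells without cells; nearly all actives have a fitted effect of over 55% in size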
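HT-1080-NT fibrosarcoma cells (2HG-overproducing), 750 cells/well in RPMI with 5% FBS, dosed after 2 h and incubated 48 h at 37C. CellTiter-Glo luminescence normalized to DMSO and no-cell wells; concentration-response curves fitted and classed.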
TDP1 cell CPT – DT40-hTDP1 cell growth loss with CPT | chicken DT40 Tdp1-/-;hTDP1 cells + 20 nM CPT, ATP luminescence, 48 h | Potency, µM (series often up to 46.2 µM), for the others: at the highest dose activity change, negative = growth inhibition, actives largely listed as inhibitors | actives 12% (n = 420,000) | AID 686979; note: potency is the fitted concentration of half-maximal effect; nearly all actives have a fitted effect of over 55% in size
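Chicken DT40 Tdp1-/- cells stably complemented with human TDP1 were seeded at 400 cells/well in medium containing 20 nM camptothecin, exposed to pin-transferred compounds, and grown at 37 °C for at least 48 hr. Viability was read as ATP luminescence.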
Active calls of the source: *; ? = inconclusive; · = no result shown; [ ] = another dose, or the depositor's remark. Unless noted, calls come from the whole dose curve; as a rule, active = well fitted curve in the direction sought with a large enough effect; inconclusive = small, poorly fitted or top-dose-only effect, or another doubt; inactive = no such curve, though single readings can be large; an effect the other way counts as inactive or inconclusive. Unless noted, % is set by controls: 0 for no effect and ±100 for the full control effect.

SMILES	HT1080 IDH1KD tx	IL-1B inflam inh	TDP1 cell noCPT	HT1080NT lethal	TDP1 cell CPT
Nc1nnnn1/N=C/c1ccccc1	-12.6%	-15.3	?	-3.2%	1.9%
COc1cccc(CCNC(=O)CCCC(=O)c2ccccc2)c1	11.6%	-6.7	-26.7%	22.8%	-3.6%
O=C(NCC(=O)N1CCN(S(=O)(=O)c2cccc(F)c2)CC1)c1ccc(Br)o1	-0.6%	3.6	1.4%	1.8%	-3.0%
O=S(=O)(c1cc(Cl)ccc1Cl)N1CCc2ccccc21	1.6%	24.3	?	8.5%	?
CC(=O)Nc1ccc(NC(=O)/C(Cl)=C/c2ccccc2)cc1	10.9%	-10.0	?	14.0%	-5.2%
CCCS(=O)(=O)NCc1c(C)ncc2c1CCN(C(=O)/C=C/c1ccccc1)C2	·	·	-1.3%	·	-9.2%[9.04 µM]
O=C(CSc1nc2ccccc2c(=O)n1CCCN1CCOCC1)c1c[nH]c2ccccc12	?	-110.0*	?	?	?
CCOC(=O)c1c(C)[nH]c(-c2csc(C)n2)c1C	-17.7%	-15.5	13µM*	0.0%	?
O=C(NCCc1ccccc1)C(=O)NCC1OCCN1S(=O)(=O)c1ccc(Br)cc1 (stereo unspecified)	-3.6%	5.9	16.4µM*	-12.1%	?
O=C(NCc1ccc2c(c1)OCO2)c1c(F)c(F)c(F)c(F)c1F	0.1%	-64.7*	4.1%	-15.4%	-9.3%
COc1ccc(C(C(=O)NC2CCCCC2)N(Cc2cccs2)C(=O)Cc2c[nH]c3ccccc23)cc1 (stereo unspecified)	?	-58.5*	18.4µM*	?	4.61µM*
c1ccc(SCCN2CCN(c3ccccc3)CC2)cc1	-0.6%	-0.9	-13.6%	0.2%	-15.8%
COc1ccc(S(=O)(=O)Nc2ccc(C)cc2)cc1OC	0.3%	18.4	-13.3%	5.9%	-6.6%
CCCCCCCCN1[C@@H](CC(C)=O)c2cc(C(F)(F)F)ccc2S1(=O)=O	-3.1%	32.4	12.6µM*	-11.0%	?
Cc1ccc(-n2ccc(=O)c(C(=O)Nc3ccc(S(=O)(=O)N4CCOCC4)cc3)n2)cc1	1.3%	-10.3	-11.0%	8.6%	-4.6%
COc1ccc(Nc2nnc(SCC(=O)N3CC(=O)Nc4ccccc43)s2)cc1	-10.3%	4.5	-22.8%	5.9%	-18.3%
CCOC(=O)C1(Cc2ccc(Cl)cc2)CCN(C(C)Cc2ccc(O)c(OC)c2)CC1 (stereo unspecified)	-14.5%	-50.8*	3.26µM*	-27.4%	9.2µM*
Cn1cc(-c2nc3cnc(N4CCNCC4)nc3n(-c3ccccc3)c2=O)c2ccccc21	·	·	5.2%	·	1.0%
O=C(CCCNC(=O)c1ccc(Cl)cc1)Nc1ccc(Br)cc1	-3.9%	-19.3	-14.7%	-8.8%	-16.7%
Cc1ccccc1-c1nc2c(=O)n(C)c(=O)nc-2n(C)n1	·	·	0.631µM*	·	0.708µM*
Cc1ccc(-c2c[n+]3c(n2-c2ccccc2)CCC3)cc1	?	-52.8*	0.651µM*	?	1.16µM*
CCOc1ccc(-c2cc(C(=O)N/N=C(\C)c3cccnc3)c3ccccc3n2)c(OCC)c1	?	24.1	?	-21.7%	14.6µM*
CCOC(=O)N1CCN(S(=O)(=O)c2ccc(C)cc2)C1c1ccccc1 (stereo unspecified)	-6.1%	-14.0	?	-14.7%	?
CCOc1ccccc1C1c2[nH]c3ccccc3c2C[C@H]2C(=O)N(C3CC3)CC(=O)N12 (stereo partly specified)	-1.3%	-4.2	10.8%	-2.2%	3.3%
CCCN(CCC)c1ccc(C2N=C(N)Nc3nc4ccccc4n32)cc1 (stereo unspecified)	·	·	16.4µM*	·	23.1µM*
SMILES	HT1080 IDH1KD tx	IL-1B inflam inh	TDP1 cell noCPT	HT1080NT lethal	TDP1 cell CPT
CCCCN(C)CCNC(=O)c1cc2c(=O)n(C)c3ccccc3c2n1C	·	·	23.1µM*	·	?
CCCCNC(=O)CCCn1c(=O)c2ccccc2n(Cc2cccc(Cl)c2)c1=O	·	·	23.1µM*	·	23.1µM*
Cn1c(=O)c2c(c3ccccc31)OC(=O)CC2c1cccc(F)c1 (stereo unspecified)	·	·	-5.9%	·	1.7%
Cc1ccc(OCCSc2nc3ccc(NC(=O)c4cccs4)cc3s2)cc1	·	·	-25.3%	·	-24.4%
COc1ccccc1Cc1c(-c2cccc(Cl)c2)nc2c(C)cc(Br)cn12	8.1%	28.3	?	1.5%	?
CCOC(=O)c1ccccc1NC(=O)Cn1c(=O)n(CCC(=O)NCc2ccccc2OC)c(=O)c2ccccc21	·	·	16.4µM*	·	?
COC(=O)c1c(-c2cccs2)csc1NC(=O)COc1ccccc1	·	·	20.6µM*	·	16.4µM*
Cc1cccc(CSc2ncnc3c2cnn3Cc2ccccc2)c1	2.2%	-9.5	?	6.4%	-22.4%
Cc1cc2c(c(-c3cnccn3)c1)OC(CNC(=O)c1cc(C(C)C)[nH]n1)C2 (stereo unspecified)	·	·	-23.0%	·	-23.6%
Cc1cn(C2CCC(CO)O2)c(=O)[nH]c1=O (stereo unspecified)	-4.2%	14.0	23.1%	-3.8%	-18.3%
CCc1ccc2c(c1)c1nnc(NN)nc1n2CC	-10.2%	-1.8	18.4µM*	-15.2%	?
CCCCOC(=O)/C=C/c1ccc(OC(=O)OC)c(OC(=O)OC)c1	?	12.2	9.2µM*	-27.0%	7.31µM*
O=c1c(-c2ccc(F)cc2)nc2cnc(Oc3cccc(Cl)c3)nc2n1C[C@H]1CCCO1	·	·	-29.7%	·	?
CC(C)(O)C(=O)NNC(=S)NCc1ccco1	-3.3%	0.0	-7.7%	0.2%	-7.4%
O=C(Nc1ccc2oc(Cc3ccc(Cl)cc3)nc2c1)c1cccnc1	-12.4%	-67.5*	?	?	?
Oc1cccc2ccc(/C=C/c3ccccc3Cl)nc12	-28.1%	28.6	7.31µM*	-9.6%	9.2µM*
CC(=O)Nc1cccc(-c2cc(NC(C)=O)c3ncc(-c4cccc(C(F)(F)F)c4)n3c2)c1	0.0%	-2.7	23.1µM*	-25.0%	25.9µM*
